Screening results: PubChem BioAssay, several laboratories
MITF TRPM1 inh: inhibitors of MITF-dependent TRPM1 promoter reporter, primary screen, cell-based, SK-MEL-5, single point, luciferase; SK-MEL-5 TRPM1 promoter luciferase, 24 h; hit rate 0.83% among 330,000; inhibition, % at 12.5 µM; AID 488899, 2010;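 active = mean inhibition across replicates of 60% or more, whatever share of single replicates reaches that level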
Peg3 promoter: Peg3 promoter-driven luciferase inhibitors, primary screen, cell-based, HeLa, luciferase luminescence; HeLa PEG-Prom luciferase reporter, overnight; inhibition, % at 20 µM; hit rate 1.7% among 360,000;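 active = inhibition of at least 50% at 20 µM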
KKLEB cytotox: cytotoxicity in KKLEB CF airway cells, primary screen, cytotoxicity control for CF NF-kB inhibitor project, cell-based, uHTS, fluorescence assay plates | activity change (cytotoxicity), % at 5 µM | AID 602141, 2011 | hit rate 0.36% among 360,000 | KKLEB CF airway cells viability, ATPlite luminescence, overnight; hits give low values; cells stimulated with P. aeruginosa culture filtrate;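 active = corrected activity change at or below -50% at 5 µM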
Shn3 inh set2: reduction of Shn3 3'UTR firefly luciferase signal, primary screen, Schnurri-3 inhibitor project, cell-based, Clone20 osteoblasts, set 2; Clone20 osteoblast Shn3 3'UTR firefly luciferase, 24 h; inhibition, % at 12.5 µM; hit rate 0.52% among 360,000; AID 588674, 2011;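 active = mean inhibition of at least 75% with every replicate also reaching 75%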;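 note: 0% = median of neutral control wells and 100% = pilot-screen positive control compound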
HIF-2a inh: HIF-2a reporter inhibitors, primary screen, luminescence, 786-0 RCC cells; 786-0 RCC cells HIF-2a reporter, luciferase luminescence, overnight; inhibition, % at 18.8 µM; hit rate 0.72% among 360,000; AID 624352, 2012;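 active = inhibition of the luminescence signal of 40% or more relative to plate controls, in a single-dose primary screen at 18.75 µM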
CF NFkB inh: inhibitors of PAF-induced NF-kB signaling, primary screen, cell-based, GFP fluorescence, uHTS | KKLEB NF-kB-GFP reporter, GFP fluorescence overnight | inhibition, % at 5 µM | hit rate 0.86% among 360,000 | AID 588850, 2011;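 active = at least 50% inhibition at 5 µM, scaled per plate between neutral and stimulator controls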;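 note: PAF is a Pseudomonas aeruginosa culture filtrate used as stimulus; plate controls were PAF-stimulated DMSO wells for no effect and unstimulated DMSO wells for full effect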
Mdm2 MdmX conf: retested Mdm2-MdmX interaction blockers, confirmation, cell-based, luminescence, single concentration, set 2; hit rate 99% among 740; SaOS-2 split-luciferase Mdm2/MdmX complementation; shares compounds with HIF-2a inh; inhibition, % at 8 µM; AID 504601, 2011;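 active = mean inhibition of the luminescence signal across two replicates at or above 26 percent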
HIF-2a conf: HIF-2a reporter inhibitor retest, confirmation, luminescence, 786-0 RCC cells; shares compounds with HIF-2a inh; HIF-2a luciferase reporter luminescence, overnight; inhibition, % at 18.8 µM; hit rate 56% among 1,800; AID 651580, 2012;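 active = mean inhibition across four replicates of at least 40 percent at the single tested concentration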
HIF-1a counter: HIF-1a luciferase reporter signal reduction – MiaPaCa-2 cells, single concentration, counter-screen for HIF-2a inhibitor project, confirmation | hit rate 72% among 1,800 | AID 651589, 2012 | MiaPaCa-2 HIF-1a luciferase reporter, desferoxamine, overnight | shares compounds with HIF-2a inh | inhibition, % at 18.8 µM;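 active = mean inhibition of the reporter signal across four replicates at the single tested dose of 50% or more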
* marks the source's active call; other numbers are inactive results; nt = no result given. This is a sample that favours compounds with a hit; in the whole collection about 2.8% have one here.

SMILES	MITF TRPM1 inh	Peg3 promoter	KKLEB cytotox	Shn3 inh set2	HIF-2a inh	CF NFkB inh	HIF-2a conf	HIF-1a counter	others
Cc1ccc(NC(=O)c2ccc(N3CCOCC3)c([N+](=O)[O-])c2)cc1S(=O)(=O)N1CCOCC1	29	65*	-5	70	51*	1	3	59*
COc1ccccc1NC(=O)NCC(c1ccco1)N1CCCCC1 (stereo not given)	6	13	-5	-10	10	-1	nt	nt
Cc1cccc(N2CCN(C(=S)Nc3ccc4nc(N5CCN(C)CC5)cc(C)c4c3)CC2)c1C	96*	104*	-73*	85	82*	43	-3	105*
CCOC(=O)C1CCN(C(=O)Nc2c(-c3ccccc3)noc2C)CC1	-3	2	-2	-6	10	-12	nt	nt
Cc1ccsc1-c1nc(CN2C[C@@H](C)O[C@@H](C)C2)c(C)o1	4	10	-1	14	-2	5	nt	nt
O=C(CSc1nnc(CNC(=O)c2cccc(C(F)(F)F)c2)o1)NC1CCCCC1	7	-2	-1	-4	11	12	nt	nt
Cc1cc(N2CCN(C)CC2)nc2ccc(NC(=S)N3CCCCC3)cc12	-17	-59	-4	-36	-48	-18	nt	nt
O=C(Nc1cccc2cccnc12)c1ccccc1Br	-13	-47	-3	-32	-78	12	nt	nt
O=C(CN1C(=O)NC2(CCOc3ccccc32)C1=O)NCC(F)(F)F (stereo not given)	-2	13	5	5	9	7	nt	nt
Cc1ccc(NC(=O)c2cc(CC(C)C)nc3ccccc23)cc1	22	0	-19	16	18	-17	nt	nt	Mdm2 MdmX conf=94*
CCN(CC)CCCN=C1N[C@@H](c2cccc(F)c2)C(C(=O)OC)=C(C)N1Cc1ccccc1	94*	97*	-13	-7	8	16	nt	nt	Mdm2 MdmX conf=102*
Cc1cc(NC(=O)c2ccccc2)c(Cl)cc1N	26	-31	5	12	69*	-8	84*	59*
CN(C)CCCNC(=O)/C(=C\c1ccc(-c2ccc(Br)cc2)o1)NC(=O)c1ccccc1	96*	76*	-70*	-3	41*	16	-8	106*
Cc1c(CC(=O)NCCCC(=O)O)c(=O)oc2cc3c(cc12)CCC(C)(C)O3	51	25	-6	19	61*	10	81*	86*
CC(CCc1ccccc1)NC(=O)COC(=O)c1ccccc1O (stereo not given)	-17	2	-5	-11	2	10	nt	nt
COc1ccc(CN2[C@@H](CC(C)=O)c3ccc(/C=C/C(C)=O)cc3S2(=O)=O)cc1	28	106*	9	16	43*	22	6	48
O=C(Nc1nc(-c2ccc(-c3ccccc3)cc2)cs1)c1cc([N+](=O)[O-])ccc1N1CCOCC1	nt	0	-6	6	62*	-5	-78	-7
COc1ccc(NC(=O)c2ccc(CNc3c(N4CCCC4)c(=O)c3=O)cc2)cc1Cl	2	-21	-1	0	11	-24	nt	nt
CCn1c(COc2cccc3ccccc23)nnc1SCC(=O)OC1CCCCC1	-6	10	-6	-2	58*	17	14	-10
